These results are taken from the supplement of paper PMC10849652.

Experiment in all cases: log2 fold change, soluble protein after heating vs DMSO (PISA); higher = thermal stabilisation; K562 lysate, 10 uM; active = over 0.2 and 3.5 SD of the protein, either way, in both replicates (recomputed)
Compound in one assay: Cc1cn(-c2cc(NC(=O)c3ccc(C)c(Nc4nccc(-c5cccnc5)n4)c3)cc(C(F)(F)F)c2)cn1 [nilotinib]
The essentials: (§1)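 A 30 min treatment with 10 μM compound was applied to crude K562 extract at 1 mg/mL protein in PBS pH 7.4 with 1 mM MgCl2. Heating for 3 min spanned 48°C-58°C, after which aliquots were pooled, adjusted to 0.5% NP-40 at 4°C and spun at 21,000xg for 90 min. TMTpro 16plex LC-MS/MS of the supernatant, with channel sums equalised, gave values recorded as log-two fold change in thermal stability against solvent controls, from duplicates.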

Compound in assay [1]: Cc1nc(Nc2n[nH]c3c2CN(C(=O)N[C@H](CN(C)C)c2ccccc2)C3(C)C)c2sccc2n1
Summed up:
as §1

Compound in the next assay: Cc1nc(Nc2ncc(C(=O)Nc3c(C)cccc3Cl)s2)cc(N2CCN(CCO)CC2)n1 [dasatinib]
The essentials:
as §1

Compound in assay [2]: Cc1ncc(-c2ccnc(Nc3ccc(S(C)(=O)=O)cc3)n2)n1C(C)C
The essentials: as §1

Compound in assay [3]: Cn1cc(-c2ccc3c(c2)CCN3C(=O)Cc2cccc(C(F)(F)F)c2)c2c(N)ncnc21
The essentials:
as §1

Compound in the next assay: Cn1cc(CNCC2CCN(c3ncc(C(=O)NO)cn3)CC2)c2ccccc21 [quisinostat]
The essentials:
as §1

Compound in a further assay: Cn1cncc1[C@@](N)(c1ccc(Cl)cc1)c1ccc2c(c1)c(-c1cccc(Cl)c1)cc(=O)n2C [tipifarnib]
Summed up:
as §1

Compound in assay [4]: NC(=O)Nc1cc(-c2cccc(F)c2)sc1C(=O)N[C@H]1CCCNC1
The essentials:
as §1

Compound in assay [5]: NC(=O)c1cnc(N[C@@H]2CCCC[C@@H]2N)nc1Nc1cccc(-n2nccn2)c1
The essentials: as §1

Compound in assay [6]: NC1(c2ccc(-c3nc4ccn5c(=O)[nH]nc5c4cc3-c3ccccc3)cc2)CCC1
Summed up: as §1

Compound in assay [7]: NCC(=O)Nc1ccc(-n2nc(C(F)(F)F)cc2-c2ccc3c(ccc4ccccc43)c2)cc1
The essentials: as §1

Compound in the next assay: O=C(CCCCCCC(=O)Nc1ccccc1)NO [vorinostat]
Summed up: as §1

Compound in a further assay: O=C(O)c1ccc2c(c1)nc(Nc1cccc(Cl)c1)c1ccncc12 [silmitasertib]
The essentials:
as §1

Compound in assay [8]: O=C1NC(=O)C(c2cnc3ccccn23)=C1c1cn2c3c(cc(F)cc13)CN(C(=O)N1CCCCC1)CC2
Summed up:
as §1

Compound in a further assay: c1cn2cc(-c3ccc4cn[nH]c4c3)nc(Nc3ccc(N4CCOCC4)cc3)c2n1 [entospletinib]
Summed up: as §1

Targets with a hit are over-represented here; the source holds about 8,800 in all. About 0.5% of all pairs of compound and target were hits. Values without a mark were called inactive.

Sequence of UniProt Q9Y4E5 (Q9Y4E5 whole entry, looked up): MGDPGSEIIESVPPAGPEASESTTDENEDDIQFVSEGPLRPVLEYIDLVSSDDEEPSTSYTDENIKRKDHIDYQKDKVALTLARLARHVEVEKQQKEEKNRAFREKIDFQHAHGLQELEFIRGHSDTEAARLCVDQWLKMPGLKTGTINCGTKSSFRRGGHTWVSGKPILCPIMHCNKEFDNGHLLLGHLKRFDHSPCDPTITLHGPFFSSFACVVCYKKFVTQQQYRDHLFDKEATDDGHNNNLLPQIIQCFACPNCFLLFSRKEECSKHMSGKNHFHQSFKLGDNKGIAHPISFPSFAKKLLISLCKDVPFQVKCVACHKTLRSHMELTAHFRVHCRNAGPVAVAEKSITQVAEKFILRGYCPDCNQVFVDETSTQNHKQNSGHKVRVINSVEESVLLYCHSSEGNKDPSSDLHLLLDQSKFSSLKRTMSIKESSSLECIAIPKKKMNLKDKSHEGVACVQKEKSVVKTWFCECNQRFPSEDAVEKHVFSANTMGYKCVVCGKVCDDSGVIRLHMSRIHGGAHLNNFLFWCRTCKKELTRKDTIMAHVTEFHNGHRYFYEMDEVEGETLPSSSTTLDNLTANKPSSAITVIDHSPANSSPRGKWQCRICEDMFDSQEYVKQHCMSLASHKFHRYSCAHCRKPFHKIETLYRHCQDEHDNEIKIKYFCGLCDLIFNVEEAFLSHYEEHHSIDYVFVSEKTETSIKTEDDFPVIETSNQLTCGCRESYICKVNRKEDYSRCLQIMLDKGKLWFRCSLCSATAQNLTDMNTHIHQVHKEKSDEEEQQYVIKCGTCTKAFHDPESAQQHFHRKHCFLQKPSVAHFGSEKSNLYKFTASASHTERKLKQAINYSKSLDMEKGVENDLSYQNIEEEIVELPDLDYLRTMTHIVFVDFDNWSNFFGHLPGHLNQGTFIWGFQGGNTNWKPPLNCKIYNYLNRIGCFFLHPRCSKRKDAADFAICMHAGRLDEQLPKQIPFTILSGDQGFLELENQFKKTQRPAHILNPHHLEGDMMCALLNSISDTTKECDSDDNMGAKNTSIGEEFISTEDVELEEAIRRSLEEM
Sequence of UniProt Q96S55 (Q96S55 whole entry, looked up): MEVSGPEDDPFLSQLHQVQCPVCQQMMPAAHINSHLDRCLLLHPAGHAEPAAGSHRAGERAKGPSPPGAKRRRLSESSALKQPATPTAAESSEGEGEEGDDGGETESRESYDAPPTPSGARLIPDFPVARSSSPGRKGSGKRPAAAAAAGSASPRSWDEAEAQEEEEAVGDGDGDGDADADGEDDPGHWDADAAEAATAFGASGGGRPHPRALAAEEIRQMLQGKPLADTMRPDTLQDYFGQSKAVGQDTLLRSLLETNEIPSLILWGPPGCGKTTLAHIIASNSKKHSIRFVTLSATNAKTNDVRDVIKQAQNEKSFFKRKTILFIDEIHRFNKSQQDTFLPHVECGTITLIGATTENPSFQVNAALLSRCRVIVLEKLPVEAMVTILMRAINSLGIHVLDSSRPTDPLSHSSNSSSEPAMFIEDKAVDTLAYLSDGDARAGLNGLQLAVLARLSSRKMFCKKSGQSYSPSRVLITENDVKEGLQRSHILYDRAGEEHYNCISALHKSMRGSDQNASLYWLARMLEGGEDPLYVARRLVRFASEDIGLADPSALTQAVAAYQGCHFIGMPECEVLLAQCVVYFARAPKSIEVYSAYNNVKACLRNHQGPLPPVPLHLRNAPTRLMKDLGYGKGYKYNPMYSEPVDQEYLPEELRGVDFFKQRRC
Sequence of UniProt Q9Y4E6 (Q9Y4E6 whole entry, looked up): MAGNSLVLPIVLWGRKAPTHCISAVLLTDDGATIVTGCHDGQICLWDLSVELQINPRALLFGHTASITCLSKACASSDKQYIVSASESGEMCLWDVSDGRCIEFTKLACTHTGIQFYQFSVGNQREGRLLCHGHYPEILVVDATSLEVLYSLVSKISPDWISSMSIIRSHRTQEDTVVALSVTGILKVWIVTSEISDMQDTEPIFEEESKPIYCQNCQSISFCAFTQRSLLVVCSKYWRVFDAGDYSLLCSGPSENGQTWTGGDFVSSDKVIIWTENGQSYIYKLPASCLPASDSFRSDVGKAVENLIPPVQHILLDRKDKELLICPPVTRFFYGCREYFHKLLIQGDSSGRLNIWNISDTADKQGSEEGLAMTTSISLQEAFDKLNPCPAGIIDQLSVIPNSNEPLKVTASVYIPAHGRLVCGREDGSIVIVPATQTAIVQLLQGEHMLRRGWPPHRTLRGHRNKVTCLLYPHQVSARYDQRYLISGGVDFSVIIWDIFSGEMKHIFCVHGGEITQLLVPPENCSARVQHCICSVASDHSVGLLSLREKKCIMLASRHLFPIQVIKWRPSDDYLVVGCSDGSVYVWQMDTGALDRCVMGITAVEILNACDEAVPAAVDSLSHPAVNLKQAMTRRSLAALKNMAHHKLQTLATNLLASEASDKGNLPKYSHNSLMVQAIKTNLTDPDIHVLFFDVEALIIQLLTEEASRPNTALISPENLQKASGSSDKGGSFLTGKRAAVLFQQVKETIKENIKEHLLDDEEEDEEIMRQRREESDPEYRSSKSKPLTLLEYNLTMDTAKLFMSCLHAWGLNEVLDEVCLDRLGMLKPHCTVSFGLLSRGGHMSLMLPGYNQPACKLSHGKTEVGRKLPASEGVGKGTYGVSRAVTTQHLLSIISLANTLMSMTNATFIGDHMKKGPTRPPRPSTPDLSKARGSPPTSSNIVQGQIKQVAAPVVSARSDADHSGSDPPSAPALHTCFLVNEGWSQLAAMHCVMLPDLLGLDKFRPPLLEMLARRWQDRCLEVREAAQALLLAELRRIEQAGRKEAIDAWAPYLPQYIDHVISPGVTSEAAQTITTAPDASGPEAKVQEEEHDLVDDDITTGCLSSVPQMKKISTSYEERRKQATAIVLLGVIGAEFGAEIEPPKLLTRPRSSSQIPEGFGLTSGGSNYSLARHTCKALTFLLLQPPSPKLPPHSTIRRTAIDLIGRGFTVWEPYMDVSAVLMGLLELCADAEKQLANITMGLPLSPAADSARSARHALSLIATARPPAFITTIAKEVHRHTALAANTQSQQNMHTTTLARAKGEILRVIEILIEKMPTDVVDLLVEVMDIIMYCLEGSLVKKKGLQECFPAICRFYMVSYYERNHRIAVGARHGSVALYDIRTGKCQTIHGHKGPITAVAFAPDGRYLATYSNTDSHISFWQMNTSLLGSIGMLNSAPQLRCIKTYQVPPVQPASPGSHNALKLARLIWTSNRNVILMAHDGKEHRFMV
Sequence of UniProt P30291 (P30291 whole entry, looked up): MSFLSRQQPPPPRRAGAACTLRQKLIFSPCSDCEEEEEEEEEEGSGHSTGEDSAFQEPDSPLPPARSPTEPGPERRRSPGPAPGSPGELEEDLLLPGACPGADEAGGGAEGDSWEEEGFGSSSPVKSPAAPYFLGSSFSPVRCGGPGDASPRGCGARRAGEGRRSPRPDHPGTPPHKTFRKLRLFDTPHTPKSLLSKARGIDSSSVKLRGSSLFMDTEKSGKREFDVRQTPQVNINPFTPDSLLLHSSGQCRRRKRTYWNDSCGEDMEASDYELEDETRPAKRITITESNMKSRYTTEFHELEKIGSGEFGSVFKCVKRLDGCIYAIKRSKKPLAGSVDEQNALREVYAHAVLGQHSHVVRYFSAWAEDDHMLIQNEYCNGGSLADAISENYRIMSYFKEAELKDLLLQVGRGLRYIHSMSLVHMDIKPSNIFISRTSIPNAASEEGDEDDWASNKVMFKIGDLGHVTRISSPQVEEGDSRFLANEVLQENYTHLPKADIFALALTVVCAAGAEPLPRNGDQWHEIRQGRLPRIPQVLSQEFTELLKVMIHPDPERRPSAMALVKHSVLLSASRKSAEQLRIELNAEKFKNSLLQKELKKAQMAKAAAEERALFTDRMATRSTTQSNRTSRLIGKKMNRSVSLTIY
Sequence of UniProt Q9NQW7 (Q9NQW7 whole entry, looked up): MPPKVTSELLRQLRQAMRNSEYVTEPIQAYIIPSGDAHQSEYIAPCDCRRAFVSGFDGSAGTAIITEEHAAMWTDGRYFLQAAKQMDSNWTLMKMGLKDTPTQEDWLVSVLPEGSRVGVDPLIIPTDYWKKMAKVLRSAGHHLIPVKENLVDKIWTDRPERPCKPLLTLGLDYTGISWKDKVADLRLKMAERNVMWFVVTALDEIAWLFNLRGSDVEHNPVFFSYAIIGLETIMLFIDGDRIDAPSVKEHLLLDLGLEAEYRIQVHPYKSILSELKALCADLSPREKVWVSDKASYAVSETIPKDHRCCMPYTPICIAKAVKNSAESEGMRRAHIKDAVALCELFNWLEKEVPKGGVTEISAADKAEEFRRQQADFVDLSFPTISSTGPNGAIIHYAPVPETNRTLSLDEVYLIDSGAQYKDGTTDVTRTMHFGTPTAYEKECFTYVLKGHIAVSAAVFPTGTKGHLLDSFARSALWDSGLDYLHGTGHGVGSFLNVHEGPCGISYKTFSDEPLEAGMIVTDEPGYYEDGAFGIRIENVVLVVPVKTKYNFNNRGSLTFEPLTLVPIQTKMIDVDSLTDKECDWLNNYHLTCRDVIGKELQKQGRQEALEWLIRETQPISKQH
Sequence of UniProt P63027 (P63027 whole entry, looked up): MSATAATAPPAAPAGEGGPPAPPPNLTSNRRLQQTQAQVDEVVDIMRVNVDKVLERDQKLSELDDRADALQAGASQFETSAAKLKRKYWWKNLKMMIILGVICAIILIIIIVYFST

Regarding VCPIP1 (UniProt Q96JH7), the log2 fold change with nilotinib is -0.006; in [1] it was 0.044; with dasatinib, -0.045; in [2], -0.025; in assay [3], 0.016; with quisinostat, -0.046. In addition, the log2 fold change is 0.011 in the assay with tipifarnib; 0.031 in assay [4]; 0.029 in [5]; -0.059 in assay [6]; 0.007 in assay [7]; 0.894 (active) in the assay with vorinostat. For the same target, the log2 fold change with silmitasertib is 0.029; in [8], -0.021; with entospletinib, 0.006.
WDR91 (UniProt A4D1P6): the log2 fold change in the assay with nilotinib was -0.051; in [1] it was -0.025; with dasatinib, -0.039; in assay [2], -0.01; in assay [3], 0.056; with quisinostat, 0.005. Moreover, the log2 fold change with tipifarnib was 0.014; in assay [4], -0.009; in [5], -0.004; in assay [6], 0.011; in assay [7], -0.045; with vorinostat, -0.227 (active). For the same target, the log2 fold change was 0.042 with silmitasertib, -0.004 in assay [8] and -0.029 in the assay with entospletinib.
Take XPNPEP1 isoform 3 (UniProt Q9NQW7): the log2 fold change with nilotinib was 0.022; in assay [1] it was 0.016; in the assay with dasatinib, -0.049; in [2], -0.004; in assay [3], 0.014; in the assay with quisinostat, 0.024. The log2 fold change is 0.011 with tipifarnib; 0.007 in assay [4]; -0.005 in [5]; -0.023 in assay [6]; 0.006 in [7]; -0.068 with vorinostat. Moreover, the log2 fold change in the assay with silmitasertib was -0.001; in assay [8], -0.019; in the assay with entospletinib, 0.002.
Turning to VAMP2 (UniProt P63027), the log2 fold change with nilotinib is -0.034; in assay [1] it was 0.034; in the assay with dasatinib it was 0.002; in assay [2], 0.066; in assay [3], -0.009; with quisinostat it was 0.262. Further, the log2 fold change was 0.041 in the assay with tipifarnib; -0.027 in [4]; 0.019 in [5]; 0.067 in assay [6]; 0.071 in assay [7]; 0.016 with vorinostat. The log2 fold change in the assay with silmitasertib was -0.008; in [8], 0.132; with entospletinib, -0.054.
On to WRNIP1 (UniProt Q96S55), for which the log2 fold change in the assay with nilotinib was -0.008; in assay [1], 0.002; with dasatinib it was -0.018; in assay [2], -0.05; in [3], 0.066; in the assay with quisinostat, -0.035. Further, the log2 fold change is -0.02 with tipifarnib; 0.053 in assay [4]; -0.008 in assay [5]; -0.001 in [6]; -0.011 in assay [7]; -0.521 (active) in the assay with vorinostat. Also, the log2 fold change in the assay with silmitasertib was 0; in assay [8], -0.046; in the assay with entospletinib, -0.02.
As to WEE1 (UniProt P30291), the log2 fold change in the assay with nilotinib was -0.002; in assay [1] it was 0.001; with dasatinib it was 0.397 (active); in assay [2], -0.033; in assay [3] it was -0.002; in the assay with quisinostat, -0.069. Also, the log2 fold change in the assay with tipifarnib is -0.007; in [4], 0.223; in assay [5], -0.106; in assay [6], -0.044; in assay [7], 0.023; in the assay with vorinostat it was -0.52 (active). Besides, the results for the log2 fold change (with silmitasertib; in assay [8]; with entospletinib) were 0.107, -0.03 and -0.007, respectively.
For WDR7 (UniProt Q9Y4E6), the log2 fold change was 0.001 with nilotinib; -0.018 in assay [1]; -0.088 with dasatinib; -0.011 in assay [2]; 0.003 in [3]; -0.016 in the assay with quisinostat. Further, the log2 fold change was -0.032 with tipifarnib; 0.014 in [4]; 0.007 in assay [5]; -0.03 in [6]; -0.01 in assay [7]; -0.236 (active) with vorinostat. Also, the log2 fold change with silmitasertib was 0.032; in assay [8], 0.01; in the assay with entospletinib, -0.017.
On to USP16 (UniProt Q9Y5T5), for which the log2 fold change in the assay with nilotinib is 0.016; in assay [1], 0.005; in the assay with dasatinib, 0.053; in [2] it was 0.014; in assay [3] it was 0.041; in the assay with quisinostat, -0.014. The log2 fold change with tipifarnib is 0.016; in [4] it was 0.011; in [5], 0.023; in assay [6], 0.012; in assay [7] it was 0.019; in the assay with vorinostat, -0.272 (active). Also, the log2 fold change with silmitasertib is 0.012; in [8], -0.019; with entospletinib, -0.031.
For the target ZNF451 (UniProt Q9Y4E5), the log2 fold change in the assay with nilotinib was 0.016; in assay [1], 0.013; with dasatinib, -0.028; in [2] it was -0.033; in assay [3], 0.02; in the assay with quisinostat it was -0.044. For the same target, the log2 fold change is -0.049 in the assay with tipifarnib; 0.022 in assay [4]; 0.044 in [5]; -0.038 in assay [6]; 0.064 in [7]; -0.538 (active) in the assay with vorinostat. Further, the log2 fold change in the assay with silmitasertib is -0.003; in assay [8] it was -0.013; with entospletinib it was 0.019.
